# Results from PubChem BioAssay (NCATS).
# Results filed as inconclusive are left out. Entries that show only a call come without a potency. The source holds several records for some structures; these can differ, active in one and inactive in another. The source made the active and inactive calls. Unless noted, calls follow the shape of the full dose curve.
# Assays:
# [1] = qHTS for Inhibitors of the Functional Ribonucleoprotein Complex (vRNP) of Lassa (LASV) Arenavirus: LASV Primary Screen - GLuc reporter signal (AID 1347082; calls by dose curve; tested in HEK293 reporter line; also: nearly all actives have a fitted effect of over 60% in size)
# [2] = qHTS for Inhibitors of the Functional Ribonucleoprotein Complex (vRNP) of Lassa (LASV) Arenavirus: Viability assay - alamar blue signal for LASV Primary Screen (AID 1347083; calls by dose curve; tested in HEK293 reporter line; also: nearly all actives have a fitted effect of over 80% in size)
# [3] = qHTS for Inhibitors of the Functional Ribonucleoprotein Complex (vRNP) of Lymphocytic Choriomeningitis Arenaviruses (LCMV): Viability assay - alamar blue signal for LCMV Primary Screen (AID 1347085; calls by dose curve; tested in HEK293 reporter line; also: nearly all actives have a fitted effect of over 80% in size)
# [4] = target: Nucleoprotein (Lymphocytic choriomeningitis virus (strain Armstrong)) (UniProt P09992); assay: qHTS for Inhibitors of the Functional Ribonucleoprotein Complex (vRNP) of Lymphocytic Choriomeningitis Arenaviruses (LCMV): LCMV Primary Screen - GLuc reporter signal (AID 1347086); also: nearly all actives have a fitted effect of over 70% in size
# Sequence of Nucleoprotein (Lymphocytic choriomeningitis virus (strain Armstrong)) (P09992 whole entry, looked up): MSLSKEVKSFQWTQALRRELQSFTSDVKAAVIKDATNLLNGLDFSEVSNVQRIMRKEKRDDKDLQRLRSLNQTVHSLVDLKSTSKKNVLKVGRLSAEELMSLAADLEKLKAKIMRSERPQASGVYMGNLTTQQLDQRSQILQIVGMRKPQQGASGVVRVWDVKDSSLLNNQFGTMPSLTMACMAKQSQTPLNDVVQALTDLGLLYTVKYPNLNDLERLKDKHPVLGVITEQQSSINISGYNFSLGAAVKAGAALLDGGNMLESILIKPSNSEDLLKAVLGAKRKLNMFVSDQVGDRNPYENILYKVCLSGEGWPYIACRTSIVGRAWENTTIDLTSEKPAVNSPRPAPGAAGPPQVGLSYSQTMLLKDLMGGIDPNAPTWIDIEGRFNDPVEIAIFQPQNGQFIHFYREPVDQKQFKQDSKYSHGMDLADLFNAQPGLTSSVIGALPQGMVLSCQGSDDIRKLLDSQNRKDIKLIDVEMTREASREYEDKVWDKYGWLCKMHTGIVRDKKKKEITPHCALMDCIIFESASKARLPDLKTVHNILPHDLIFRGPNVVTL
# [5] = Cytotoxicity counterscreen for inhibitors of SARS-CoV-2 cell entry (AID 1645845); also: nearly all actives have a fitted effect of over 50% in size
# Procedure, shortened: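 HEK293-ACE2 cells (Expi293F stably expressing human ACE2) seeded overnight, then compound for 1 h plus 48 h at 37C. Viability as ATP content by luminescence; normalized to wells with cells and media-only wells.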
# [6] = Confirmatory qHTS to identify inhibitors of SARS-CoV-2 cell entry (AID 1645844); also: potency is read from the fitted curve at half-maximal effect; nearly all actives have a fitted effect of over 45% in size
# Procedure, shortened: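 HEK293-ACE2 cells were pretreated 1 h with compound, then infected with MLV-based pseudoparticles bearing C-terminally truncated Wuhan-Hu-1 spike for 48 h at 37C; luciferase luminescence normalized to spike PP and bald PP wells.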
# [7] = Primary qHTS to identify inhibitors of SARS-CoV-2 cell entry (AID 1645846); conditions: activity change, negative = inhibition: at 57.1 µM (top of the series) unless noted; also: nearly all actives have a fitted effect of over 45% in size
# Procedure, shortened: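 Entry measured by luciferase signal 48 h after adding SARS-CoV-2-S pseudotyped MLV particles to HEK293-ACE2 cells preincubated 1 h with compounds. Normalisation: bald particles and spike particles.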
# [8] = VSVG counterscreen qHTS to identify inhibitors of SARS-CoV-2 cell entry (AID 1645847); also: potency is read from the fitted curve at half-maximal effect; nearly all actives have a fitted effect of over 65% in size
# Procedure, shortened: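 Luminescence read after 48 h infection at 37 C with VSV-G-pseudotyped MLV particles, following 1 h compound exposure of Expi293F cells stably expressing human ACE2; scaled between bald particle and VSV-G particle wells.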
# [9] = target: Cytochrome P450 3A4 (Homo sapiens) (UniProt P08684); assay: qHTS Assay for Inhibitors and Substrates of Cytochrome P450 3A4 (AID 884; active = well fitted curve in the direction sought with a large enough effect; an effect the other way counts as inactive or inconclusive; also: nearly all actives have a fitted effect of over 50% in size; also: potency is read from the fitted curve at half-maximal effect)
# Sequence of Cytochrome P450 3A4 (Homo sapiens) (P08684 whole entry, looked up): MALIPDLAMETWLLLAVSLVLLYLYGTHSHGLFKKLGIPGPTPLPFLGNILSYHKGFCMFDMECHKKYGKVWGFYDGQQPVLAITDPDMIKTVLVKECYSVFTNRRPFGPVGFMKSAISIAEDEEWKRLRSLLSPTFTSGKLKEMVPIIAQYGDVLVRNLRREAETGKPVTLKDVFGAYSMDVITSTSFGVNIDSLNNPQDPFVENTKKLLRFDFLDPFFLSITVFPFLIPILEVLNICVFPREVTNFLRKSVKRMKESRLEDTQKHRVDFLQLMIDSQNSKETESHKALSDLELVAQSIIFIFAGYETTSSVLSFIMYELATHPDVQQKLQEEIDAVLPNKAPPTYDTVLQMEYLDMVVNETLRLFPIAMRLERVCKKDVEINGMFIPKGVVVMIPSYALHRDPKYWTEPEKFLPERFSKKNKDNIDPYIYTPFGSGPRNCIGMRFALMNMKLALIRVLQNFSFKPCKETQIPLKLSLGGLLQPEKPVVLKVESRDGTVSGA
# Procedure, shortened: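 20 nM human CYP3A4 with 25 uM Luciferin-PPXE (at KM) in 200 mM KPO4, preincubated 10 min with compound; NADPH regeneration started a 60 min RT reaction. Luciferin detected by luminescence, normalized to 57 uM ketoconazole as full inhibition.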
# [10] = qHTS Assay for Lipid Storage Modulators (AID 1519); conditions: Drosophila S3 cells, BODIPY lipid droplet/cell ratio, laser cytometry, cells loaded with oleic acid; for activity change, negative = inhibition: at 57.5 µM (top of the series)
# Procedure, shortened: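 Cells seeded at 5,000 per well were treated with compounds over a concentration series and loaded with oleic acid (400 uM, as added). Lipid droplet fluorescence (488 nm excitation, 500-530 nm channel) was read by laser-scanning cytometry and normalized to 20 uM Triacsin C.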
# [11] = target: DNA dC->dU-editing enzyme APOBEC-3G (Homo sapiens) (UniProt Q9HC16); assay: qHTS for inhibitors of Vif-A3G interactions: Validation (AID 588379; active = well fitted curve in the direction sought with a large enough effect; an effect the other way counts as inactive or inconclusive)
# Sequence of DNA dC->dU-editing enzyme APOBEC-3G (Homo sapiens) (Q9HC16 whole entry, looked up): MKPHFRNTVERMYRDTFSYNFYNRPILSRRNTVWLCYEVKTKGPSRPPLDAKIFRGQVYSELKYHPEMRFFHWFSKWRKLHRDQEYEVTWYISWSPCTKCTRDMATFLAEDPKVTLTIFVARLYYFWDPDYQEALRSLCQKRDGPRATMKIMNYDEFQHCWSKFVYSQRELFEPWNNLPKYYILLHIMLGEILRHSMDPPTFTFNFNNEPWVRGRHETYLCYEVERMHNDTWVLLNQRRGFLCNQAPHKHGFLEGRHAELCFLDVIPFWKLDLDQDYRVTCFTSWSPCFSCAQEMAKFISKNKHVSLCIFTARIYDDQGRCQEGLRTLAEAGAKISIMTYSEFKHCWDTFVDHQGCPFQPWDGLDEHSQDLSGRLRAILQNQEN
# Procedure, shortened: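 HeLa cells stably expressing Vif and A3G-eYFP, 700 cells/well, incubated overnight at 37 deg C, then exposed to compound overnight at 37 deg C. Inhibition of Vif-mediated degradation read as increased yellow fluorescence (Ex 488/Em 500-530) by laser-scanning cytometry.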
# [12] = target: Cytochrome P450 3A4 (Homo sapiens) (UniProt P08684); assay: qHTS Assay for Activators of Cytochrome P450 3A4 (AID 885; active = well fitted curve in the direction sought with a large enough effect; an effect the other way counts as inactive or inconclusive; also: nearly all actives have a fitted effect of over 65% in size)
# Procedure, shortened: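 Quantitative HTS format: compounds preincubated with 20nM human CYP3A4 and Luciferin-PPXE substrate at KM, reaction started by NADPH regeneration, stopped after 60 min, luciferase luminescence read 20 min later.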
# [13] = Confirmation and Secondary Assay for Modulators of Hemoglobin Beta Chain Splicing at IVS2 654 locus (AID 910; active = well fitted curve in the direction sought with a large enough effect; an effect the other way counts as inactive or inconclusive;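 also: HeLa cells stably carrying EGFP split by mutant beta-globin IVS2-654 intron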)
# Procedure, shortened: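 HeLa cells stably expressing EGFP interrupted by β-globin IVS2-654 intron, seeded overnight in Opti-MEM/2% FCS, then treated 2 days at 37 °C. Restored splicing read as total peak GFP intensity per well by laser scanning cytometry (488 nm excitation, 500–520 nm emission); 500 nM antisense PNA as control.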
# [14] = Confirmation and Secondary Assay for Modulators of Hemoglobin Beta Chain Splicing at IVS2 705 locus (AID 930; active = well fitted curve in the direction sought with a large enough effect; an effect the other way counts as inactive or inconclusive;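 also: HeLa cells stably expressing the EGFP-705 splicing reporter; GFP fluorescence per well restored by corrected splicing of the IVS2-705 intron in EGFP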)
# Procedure, shortened: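 HeLa EGFP-705 reporter; 500 cells/well, o/n 37C 5% CO2; cpd 2 d; 488 ex/500-520 em laser scan; total peak GFP intensity/well. Ref: 500 nM […] antisense PNA.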
# [15] = target: Ubiquitin carboxyl-terminal hydrolase 1 (Homo sapiens) (UniProt O94782); assay: Inhibitors of USP1/UAF1: Pilot qHTS (AID 504865; active = well fitted curve in the direction sought with a large enough effect; an effect the other way counts as inactive or inconclusive;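 also: rhodamine fluorescence freed from ubiquitin-rhodamine substrate followed over time; top concentration of the series differs between compounds; nearly all actives have a fitted effect of over 35% in size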)
# Sequence of Ubiquitin carboxyl-terminal hydrolase 1 (Homo sapiens) (O94782 whole entry, looked up): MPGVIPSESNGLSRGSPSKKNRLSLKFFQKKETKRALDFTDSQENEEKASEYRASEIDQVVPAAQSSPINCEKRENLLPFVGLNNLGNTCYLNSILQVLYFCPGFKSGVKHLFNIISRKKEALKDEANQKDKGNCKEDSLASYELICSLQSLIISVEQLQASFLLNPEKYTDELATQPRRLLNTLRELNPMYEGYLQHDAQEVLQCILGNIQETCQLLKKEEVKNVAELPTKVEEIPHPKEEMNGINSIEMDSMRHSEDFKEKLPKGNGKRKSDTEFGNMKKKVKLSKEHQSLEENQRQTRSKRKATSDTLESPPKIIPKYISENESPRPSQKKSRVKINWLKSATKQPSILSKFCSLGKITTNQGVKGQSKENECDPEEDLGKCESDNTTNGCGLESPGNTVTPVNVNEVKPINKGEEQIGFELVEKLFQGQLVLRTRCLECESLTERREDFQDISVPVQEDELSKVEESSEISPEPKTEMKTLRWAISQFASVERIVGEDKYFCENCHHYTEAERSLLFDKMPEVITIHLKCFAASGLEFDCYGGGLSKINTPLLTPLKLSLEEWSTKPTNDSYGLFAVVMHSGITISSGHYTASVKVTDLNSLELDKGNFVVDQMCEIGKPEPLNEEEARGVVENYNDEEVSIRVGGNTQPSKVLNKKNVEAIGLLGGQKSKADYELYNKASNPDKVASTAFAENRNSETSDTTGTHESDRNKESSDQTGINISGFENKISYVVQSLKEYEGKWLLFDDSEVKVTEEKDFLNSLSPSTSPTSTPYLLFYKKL
# Procedure, shortened: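 Deubiquitinase activity followed as kinetic rhodamine fluorescence release from 150 nM Ub-Rho. 1 nM USP1/UAF1 with compound, after 15 min room-temperature preincubation, in HEPES pH 7.8 buffer containing TCEP, EDTA, BSA and Tween-20.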
# [16] = measured here: cell count channel max response
# [17] = measured here: lipid channel max response
compound,measurement,setting,value
COc1cccc2c(NCc3ccccc3)nc(-n3c(N)nc4ccccc43)nc12,Potency,[1],inactive
same,Potency,[2],inactive
same,Potency,[3],inactive
same,Potency,[4],inactive
same,Potency,[5],inactive
O=C(c1ccc(C(=O)N2CCC(N3CCCC3)CC2)c(Nc2ccccc2)c1)N1CCC(N2CCCC2)CC1,Potency,[1],inactive
same,Potency,[2],inactive
same,Potency,[3],inactive
same,Potency,[4],inactive
same,Potency,[5],inactive
C[C@]12CC[C@@H]3c4ccc(O)cc4C[C@@H](CCCCCCCCCS(=O)CCCC(F)(F)C(F)(F)F)[C@H]3[C@H]1CC[C@H]2O (some centres undefined),Potency,[1],inactive
same,Potency,[2],inactive
same,Potency,[3],inactive
same,Potency,[4],inactive
same,Potency,[5],inactive
N#CC1(c2cccc(C(=O)Nc3cc(Oc4ccc5nc(NC(=O)C6CC6)sc5n4)ccc3F)c2Cl)CC1,Potency,[1],inactive
same,Potency,[2],inactive
same,Potency,[3],inactive
same,Potency,[4],inactive
same,Potency,[6],2.71 µM (active)
same,Potency,[5],inactive
same,"activity change, negative = inhibition",[7],-79.3%
same,Potency,[8],304 nM (active)
CCCC1OC2C[C@@H]3[C@H]4CCC5=CC(=O)C=C[C@]5(C)[C@H]4C(O)C[C@]3(C)[C@]2(C(=O)CO)O1 (some centres undefined),Potency,[1],inactive
same,Potency,[2],inactive
same,Potency,[3],inactive
same,Potency,[4],inactive
same,Potency,[5],inactive
O=S(=O)(O)CCSSCCS(=O)(=O)O,Potency,[1],inactive
same,Potency,[2],inactive
same,Potency,[3],inactive
same,Potency,[4],inactive
same,Potency,[5],inactive
CN[C@@H](Cc1c[nH]c2ccccc12)C(=O)O,Potency,[9],inactive
same,"activity change, negative = inhibition",[10],2.25% (inactive)
same,max response,[10]; [16],-7.03%
same,max response,[10]; [17],3.12%
same,Potency,[11],inactive
same,Potency,[1],inactive
same,Potency,[2],inactive
same,Potency,[3],inactive
same,Potency,[4],inactive
C=CC1CN2CCC1CC2C(O)c1ccnc2ccccc12 (centres undefined),Potency,[9],25.1 µM (active) and inactive
same,Potency,[12],inactive
same,Potency,[13],inactive
same,outcome,[14],inactive
same,"activity change, negative = inhibition",[10],8.66% (inactive)
same,max response,[10]; [16],10.9%
same,max response,[10]; [17],22.1%
same,Potency,[15],inactive
same,Potency,[1],inactive
same,Potency,[2],inactive
same,Potency,[3],inactive
same,Potency,[4],inactive
